Assay results published in PubChem BioAssay AID2265 (National Center for Advancing Translational Sciences (NCATS), 2010).
The list shows a part of the results. Inconclusive results are not listed. Activity calls are given as the source filed them. Calls follow the shape of the dose curve; as a rule, active = well fitted inhibition curve with a large enough effect; inconclusive = small, poorly fitted or top-dose-only effect; inactive = flat fitted curve, though single readings scatter.

These molecules were tested against Luciferin 4-monooxygenase (Photuris pensylvanica) (UniProt Q27757) (assay: Secondary assay for Inhibitors of Human Pyruvate Kinase M2 isoform: FLuc Counterscreen). Conditions: Kinase-Glo firefly luciferase, luminescence, 8 min; series mostly up to 57.5 µM.
Experimental: NIH Chemical Genomics Center [NCGC] Matthew G. Vander Heiden, M.D., Ph.D. [Harvard Medical School, 77 Avenue Louis Pasteur, Boston, MA 02115] MLPCN Grant: 1 R03 MH085679-01 NCGC Assay Overview: Luciferase (Kinase-Glo, Promega Corporation) was assayed for its ability to generate light using ATP and luciferin as substrates. The ATP concentration in the assay (10 uM) was within the linear range of enzyme activity for the assay conditions used. This assay was used as an counter screen for human pyruvate kinase M2 isoform.
NCGC Assay Protocol Summary: Four uL of substrate mix (final concentration, 50 mM imidazole pH 7.2, 50 mM KCl, 7 mM MgCl2, 10 uM ATP, 0.01% Tween 20, 0.05% BSA) was dispensed into white 1536 well plates. Twenty-three nL of compound was delivered by a pin tool and 2 uL of luciferase detection mix (Kinase-Glo, Promega)) was added. Following 8-minute incubation at ambient temperature, luminescence was measured by a ViewLux (Perkin Elmer) at 5 seconds exposure/plate.
`Cc1ccc(Nc2c(-c3ccc(C)s3)nc3ccccn23)cc1` was tested, and the outcome was “inactive”. For `Cc1ccc(-c2nc3ccccn3c2Nc2ccc(F)cc2)o1`, the outcome was “inactive”.
